An excerpt weighted towards active compounds, which were near 3% of everything screened.
p53ts 39C kill: p53ts cell cytotoxicity, nonpermissive temperature; H1299-p53A138V viability at 39C, ATP luminescence, 24 h; Potency, µM (highest dose often 46.1 µM), hits mostly cytotoxic; 130,000 compounds, 1.5% hits; further: nearly all actives have a fitted effect of over 55% in size
IkB sig inh: suppresses IkB signaling in ABC-DLBCL reporter cells; ABC-DLBCL IkBa-CBG/CBR dual luciferase ratio, 4 h; response scale: scaled: untreated 0%, proteasome inhibitor 100%; Potency, µM (titrated, usually from 57.1 µM); 110,000 compounds, 0.04% hits; AID 445; active means well fitted curve in the direction sought with a large enough effect in the signal ratio, not every such curve was filed as active; inconclusive means small, poorly fitted or top-dose-only effect, or a change in a side signal; the % refers to the signal ratio;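 further: the direction sought is a rising ratio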
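Curves were fitted separately to fusion (green), unfused (red) and ratio luminescence, then classed by r2, magnitude and activity. Cells: OCI-Ly3, 4 h compound plus doxycycline at 37C; 10 uM MG-132 defined full response.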
Peg3 imprint: inducers of genomic imprint erasure in mouse ES cells. Potency, µM (top dose mostly 60.7 µM), usual class: activators. 110,000 compounds, 0.02% hits. mouse ES Peg3-LacZ reporter, beta-gal luminescence, 40 h
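Gelatin-coated wells received 300 freshly trypsinized female ES cells with a Peg3LacZ-Neo reporter on the maternal allele, then incubated 40 hours at 37C. BetaGlo was added for 5 minutes at room temperature before a single luminescence read.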
CRE Fsk mod: modulators of forskolin-stimulated CRE signaling in CHO cells. Potency, µM (titrated, usually from 38.2 µM), actives largely listed as activators. AID 662. CHO CRE-bla reporter (cAMP response element driving beta-lactamase), forskolin EC10, beta-lactamase ratio. 71,000 compounds, 2.5% hits; active means well fitted activation curve with a large enough effect in the signal ratio, with a control signal flat, not every such curve was filed as active; inconclusive means small, poorly fitted or top-dose-only effect, or effect the other way, or a change in a side signal; the % refers to the signal ratio
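Modulation of forskolin-driven signalling is measured in CHO cells carrying a CRE-controlled beta-lactamase reporter. Cells are stimulated with EC10 NKH 477 in the presence of titrated compound for 3 h at 37 °C, then loaded with CCF4 for 2 h at room temperature.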
p53ts 32C tox: kills p53ts cells at the permissive temperature. 130,000 compounds, 0.93% hits. Potency, µM (series often up to 46.1 µM), most hits filed as cytotoxic. H1299-p53A138V at 32C, ATP luminescence viability, 24 h; further: nearly all actives have a fitted effect of over 55% in size
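Cells: H1299 p53ts (A138V), 600/well, pre-incubated 16–30 h at 37C. Cpd up to 46 uM, 24 h, 32C. Readout: ATPlite luminescence, 20 min RT. Normalization: DMSO vs tamoxifen 100 uM. AC50 by Hill equation.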
Of the large screens only hits and unclear results are named; the others gave an inactive call. Unless noted, the call rests on the fitted dose curve; in most records, active means well fitted curve in the direction sought with a large enough effect; inconclusive means small, poorly fitted or top-dose-only effect, or another doubt; inactive means no such curve, though single readings can be large; an effect the other way counts as inactive or inconclusive.

COc1ccc(/C=C2\SC(=N)N(c3nccs3)C2=O)cc1OC	p53ts 39C kill 14µM, p53ts 32C tox inconclusive (no result: IkB sig inh, Peg3 imprint, CRE Fsk mod)
C=CCN1C=CC(=C/C=C(/C#N)C(=O)OCC)C=C1	p53ts 39C kill inconclusive, p53ts 32C tox 10µM (no result: IkB sig inh, Peg3 imprint, CRE Fsk mod)
C=CCn1c(N)c(C(=O)OCCC)c2nc3ccccc3nc21	CRE Fsk mod 10µM
Cc1ccc(-n2c(SCC(=O)Nc3cc(C)on3)nc3c(c2=O)SC(C)C3)cc1 (centres undefined)	p53ts 39C kill inconclusive, CRE Fsk mod inconclusive, p53ts 32C tox 10µM
CC1=C(C)C(=O)NC(Nc2nc(C)c3cc(C)cc(C)c3n2)N1 (centres undefined)	CRE Fsk mod 0.794µM
CCS(=O)(=O)c1ncc(Cl)c(C(=O)NCc2ccc(OC)cc2)n1	p53ts 39C kill inconclusive, IkB sig inh inconclusive, p53ts 32C tox inconclusive (no result: CRE Fsk mod)
COc1cccc2sc(N3CCN(c4nc5ccccc5s4)CC3)nc12	none
CC(C)c1ccc(NC(=O)c2cn(C3CCCC3)c(=O)c3c2c2ccccc2n3C)cc1	none (no result: CRE Fsk mod)
CC(=O)[C@]1(O)CC[C@@H]2[C@H]3C[C@@H](C)C4=CC(=O)CC[C@@]4(C)C3[C@@H](O)C[C@]21C (some centres undefined)	none (no result: p53ts 39C kill, IkB sig inh, CRE Fsk mod, p53ts 32C tox)
Cc1ccc(NC(=O)c2cc(S(=O)(=O)NC3CCCCC3)ccc2F)cc1Cl	p53ts 39C kill inconclusive (no result: CRE Fsk mod)
COC(=O)c1ccc(OCC2c3cc(OC)c(OC)cc3CCN2C(=O)C2CC2)cc1 (centres undefined)	IkB sig inh inconclusive, CRE Fsk mod 5.01µM
COc1ccc(-c2nc(SCC(=O)NCCCc3ccccc3)n[nH]2)cc1	IkB sig inh inconclusive (no result: CRE Fsk mod)
O=c1cc(C(F)(F)F)oc2c1ccc1ccccc12	none (no result: IkB sig inh, Peg3 imprint, CRE Fsk mod)
COc1ccc(OC)c(N=c2oc3cc(O)ccc3cc2C(N)=O)c1	p53ts 39C kill inconclusive, IkB sig inh inconclusive, CRE Fsk mod 10µM
Cc1ccc(N2CCN(C(=O)C3CCN(c4ncnc5c4nc4n5CCCCC4)CC3)CC2)c(C)c1	none (no result: p53ts 39C kill, IkB sig inh, Peg3 imprint, CRE Fsk mod)
c1ccc(-c2ccccc2-c2nc(-c3cccnc3)no2)cc1	IkB sig inh inconclusive, CRE Fsk mod 10µM
CN(C)C(=O)c1ccc(-c2nc(Nc3ccncc3)c3ccccc3n2)cc1	p53ts 39C kill inconclusive, CRE Fsk mod 13µM, p53ts 32C tox inconclusive
Cc1ccccc1NC(=O)CSc1ccc(-c2cccs2)nn1	none (no result: CRE Fsk mod)
Cc1c(NC(=O)c2cc([N+](=O)[O-])ccc2N2CCOCC2)cccc1-c1nc2ccccc2o1	p53ts 39C kill inconclusive, IkB sig inh inconclusive (no result: CRE Fsk mod)
COc1ccc(NC(=O)CSc2nc3c(oc4ccccc43)c(=O)n2-c2ccccc2)cc1OC	IkB sig inh inconclusive (no result: CRE Fsk mod)
CCOc1ccc(-n2c(SCC(=O)Nc3cc(C)on3)nc3c([nH]c4ccccc43)c2=O)cc1	CRE Fsk mod 1.26µM
CCOc1ccccc1NC(=O)CSc1nc2cc(OC)c(OC)cc2c2nc(CCn3c(C)nc4ccccc43)nn12	p53ts 39C kill 5µM, p53ts 32C tox inconclusive (no result: CRE Fsk mod)
CCCCN(CC)CCCNC(=O)C1CCN(c2nc3ccc(CC)cc3s2)CC1	p53ts 39C kill 20µM, p53ts 32C tox 12.6µM (no result: CRE Fsk mod)
Cc1ccc(OCCSc2nc(-c3ccccc3C)nc3cc(=O)[nH]n23)cc1Cl	p53ts 39C kill 25.1µM, IkB sig inh inconclusive (no result: CRE Fsk mod)
c1ccc(CCc2nc(-c3cccnc3)no2)cc1	none
COc1ccccc1NC(=O)CSc1oc(-c2ccccc2)nc1S(=O)(=O)c1ccccc1	none (no result: CRE Fsk mod)
Cn1cc(/C=N/n2cnc3scc(-c4ccc(Cl)cc4)c3c2=O)c2ccccc21	IkB sig inh inconclusive, CRE Fsk mod 1µM
CCOc1ccc2nc(N3CCCC(C(=O)NCCCN4CCOCC4)C3)sc2c1 (centres undefined)	p53ts 32C tox 10µM
Cc1cccc(CNc2nc(-c3ccc(C(=O)N(C)C)cc3)nc3ccccc23)c1	CRE Fsk mod 0.794µM (no result: Peg3 imprint)
CCOC(=O)c1ccc(NC(=O)Cn2nc(C)c3nn(-c4ccc(Cl)cc4)c(C)c3c2=O)cc1	none (no result: CRE Fsk mod)
CCc1c(C)sc(NC(=O)c2cccs2)c1C(=O)OC(C)C	CRE Fsk mod inconclusive
COc1ccc(C(=O)Nc2nnc(SCc3cc(=O)n4cccc(C)c4n3)s2)cc1	none (no result: CRE Fsk mod)
COC(=O)C1C(=O)c2c([nH]c(C(=O)OC3CCCCCC3)c2C)CC1C (centres undefined)	none
COc1ccc(-c2nn3c(-c4ccco4)nnc3s2)cc1OC	CRE Fsk mod 6.31µM
Cc1ccc(NC(=O)C2CCCN2S(=O)(=O)c2ccc3nc(-c4ccccc4)[nH]c3c2)cc1C (centres undefined)	IkB sig inh inconclusive (no result: CRE Fsk mod)
CCOC(=O)c1c(NC(=O)c2cc(=O)c3ccc(C)cc3o2)sc(C)c1C	none (no result: CRE Fsk mod)
